Shown are actives, neighbours in structure and some others; about 2.9% of the full set was active somewhere.
a7 integrin act: integrin-mediated muscular dystrophy alleviation activation | alpha7betagal myoblasts, beta-gal FDG fluorescence, 48 h | Potency, µM (highest dose often 38.3 µM), without a hit: at the highest dose activation, actives largely listed as activators | hit rate 0.064% among 350,000; active means well fitted activation curve with a large enough effect; inconclusive means small, poorly fitted or top-dose-only effect; inactive means no such curve, though single readings can be large or run the other way;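 further: potency means the concentration at half of the fitted maximal effect; 100% = response of the positive control SU9516; nearly all actives have a fitted effect of over 60% in size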
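alpha7betagal+/- myoblasts (passage 13, 250/well) treated 48 h at 37C with compounds at 1:260 dilution of DMSO stock. Lysed, then beta-galactosidase activity read as FDG fluorescence (ex 480/em 540) after 30 min, with pre-read for autofluorescence.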
DRD3 agonist: activates the human D3 dopamine receptor | max activation, % | AID 652048 | P35462 | D3R DiscoveRx beta-arrestin cells, luminescence, 90 min | hit rate 0.58% among 410,000; in the data active means max activation above about 30%; further: 0% is about no effect
Target sequence (P35462 whole entry, looked up): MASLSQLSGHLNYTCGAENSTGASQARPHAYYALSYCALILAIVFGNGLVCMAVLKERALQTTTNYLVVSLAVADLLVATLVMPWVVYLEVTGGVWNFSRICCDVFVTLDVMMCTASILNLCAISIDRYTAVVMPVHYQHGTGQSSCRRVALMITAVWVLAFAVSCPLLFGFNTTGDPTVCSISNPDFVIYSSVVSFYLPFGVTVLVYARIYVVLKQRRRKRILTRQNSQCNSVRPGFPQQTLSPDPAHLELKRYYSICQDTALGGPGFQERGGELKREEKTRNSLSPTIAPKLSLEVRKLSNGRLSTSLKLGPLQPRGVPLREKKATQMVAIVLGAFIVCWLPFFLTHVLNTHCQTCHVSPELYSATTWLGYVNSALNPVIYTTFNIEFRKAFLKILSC
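Cells at 1500/well, incubated overnight, then treated with pinned compounds (dopamine as control) for 90 min at 37 degrees C. DiscoveRx reagent added for 30 - 60 minutes at room temperature; luminescence read.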
D3 antag: blocks the human D3 dopamine receptor. AID 652054. P35462. D3R cells, DiscoveRx beta-arrestin luminescence, antagonist mode; hits give low values. max response, negative = inhibition, %. hit rate 2.5% among 360,000; in the data active means max response below about -50%; inconclusive means no clear call, values can overlap the other calls; further: on the % scale 0 is the no-effect control and ±100 the full control effect
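Cells plated overnight at 1500 cells/well, then exposed to library compounds with dopamine controls for 90 minutes at 37 degrees C. DiscoveRx reagent added for 30–60 minutes at room temperature; luminescence read, quantitative HTS format.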
The depositor's hits bear a star; ? = inconclusive; nt = no result shown; ! = a repeat was not active; [ ] = another dose, or the depositor's remark.

SMILES | a7 integrin act | DRD3 agonist | D3 antag
COc1ccc(C2CC(O)(c3ccccc3)Oc3cc(OC)ccc32)cc1 (stereo unspecified) | -15.7% | 4.6 | 13.0
CCOC(=O)c1c(-c2ccc(OC)cc2)oc2c1C(OC(C)=O)CCC2 (stereo unspecified) | nt | -2.7 | -23.8
Cc1cc(C)c(CN2CCN(C(=O)CC[C@H]3O[C@@H](n4ccc(=O)[nH]c4=O)[C@H](O)[C@@H]3O)CC2)c(C)c1 | nt | -12.8 | -68.5*
Cn1c(=O)[nH]c(=O)c2c1nc(N)n2Cc1ccccc1 | 8.1% | 1.6 | 3.3
CN1CCN(c2ccccc2NC(=O)Cn2ncc3c([nH]c4ccccc43)c2=O)CC1 | -54.9% | -17.4 | -13.0
O=C(CCS(=O)(=O)c1ccccc1)Nc1ccc(-c2nc3ccccc3s2)c(O)c1 | 15.4% | 2.6 | 1.0
O=C(c1ccc(F)cc1)c1ccc(CN2C(=O)c3ccccc3C2=O)o1 | -36.6% | -2.8 | 1.2
CN1CCc2ccccc2Cc2[nH]c3ccccc3c2CC1 | nt | -53.9 | -110.3*
CCCc1nnc(SCC(=O)N(CC)CC)n1CC1CCCO1 (stereo unspecified) | -10.1% | 8.1 | 27.5
COc1ccc([N+](=O)[O-])cc1C(=O)Nc1ccc(OCC(=O)N2CCOCC2)cc1 | 18.0% | -0.2 | 9.2
CCCCC(c1nnnn1C1CCCC1)N1CCN(C2CCCCC2)CC1 (stereo unspecified) | -3.4% | -23.3 | -60.0*
O=[N+]([O-])c1cnc(Sc2ccncn2)s1 | -68.8% | -27.4 | -124.7*
O=C1CCCN2N=C(SCC(=O)Nc3ccc([N+](=O)[O-])cc3)SC2=N1 | 5.0% | -15.6 | -9.0
O=C(Nc1ccc(Cl)cc1Cl)c1cc(S(=O)(=O)N2CCN(c3ccccc3F)CC2)ccc1F | nt | -6.2 | nt
O=C(NCCCN1CCN(CCCNC(=O)c2cccc(Cl)c2)CC1)c1cccc(Cl)c1 | -45.2% | -7.1 | 9.2
COC(=O)c1cccc(-n2sc3ccccc3c2=O)c1 | -40.3% | -34.7 | -59.7*
COc1ccc(NC(=S)NC2CCN(Cc3ccccc3)CC2)cc1OC | 15.4% | -13.3 | -10.2
O=C(N/C(=C/c1ccc(Br)cc1)C(=O)N1CCCC1)c1ccccc1F | 6.7% | 0.1 | 9.7
COc1cc(NCCCCCCCN)c2ncccc2c1 | -3.7% | -2.5 | -20.4
COc1ccc(C(c2nnnn2Cc2cccs2)N2CCN(c3ccccc3F)CC2)cc1OC (stereo unspecified) | 44.4% | -0.3 | -81.5*
Cc1ccc(CCNC(=O)c2cnc3c(C)cccn3c2=O)cc1 | nt | 4.4 | nt
CC(C)N1CCCC(CNC(=O)CCc2nnc(CCCCc3ccccc3)o2)C1 (stereo unspecified) | -19.7% | 8.0 | -3.0
Cc1cc(NC(=O)C(=O)NCCN2CCN(S(C)(=O)=O)CC2)ccc1Br | 5.7% | 7.9 | 1.2
COC(=O)CN(c1cc(Cl)ccc1OC)S(=O)(=O)c1ccc(C)cc1 | -33.3% | -7.5 | -15.8
Cc1ccc(NC(=O)c2ccc(-c3cccc(Cl)c3C)o2)cc1 | nt | -16.9 | nt
SMILES | a7 integrin act | DRD3 agonist | D3 antag
Cc1c(C(=O)NCc2cccc(C(F)(F)F)c2)sc(=O)n1Cc1cccc(F)c1 | nt | -8.5 | -51.5*
Cc1ccc(CCNC(=O)C2CCC(=O)N2CCc2ccccc2)cc1 (stereo unspecified) | 2.1% | 6.3 | -14.9
Oc1c(Br)cc(Br)cc1/C=N/Nc1ccc(Cl)nn1 | 5.6% | -17.0 | -68.0*
CC(C)CNC(=S)NNC(=O)c1csc2c1CCCC2 | 9.2% | -16.6 | -57.1*
Cn1c(=O)[nH]c(=O)c2c1nc(SCCN1CCOCC1)n2Cc1ccccc1 | -7.9% | -10.8 | -69.9*
COCCN(C(=O)CSc1nc2ccccc2s1)c1c(N)n(Cc2ccccc2)c(=O)[nH]c1=O | -24.2% | -12.4 | -14.2
CCOC(=O)c1cnc2c(OC)cccc2c1N1CCN(c2ccccc2F)CC1 | nt | 6.7 | nt
CCc1nc2c(OCc3ccc(F)c(F)c3)cccn2c1N(C)C(=O)CC(C)C | nt | 5.0 | 17.7
CC(C)(CNCc1ccccc1)NS(=O)(=O)c1ccc(Cl)cc1 | 2.5% | -9.8 | -56.7*
CCOc1ccc2oc(C(=O)OCC(=O)NC3CC3)c(C)c2c1 | 20.9% | 4.0 | -17.5
CC(C)COc1ccc(C(=O)CCN2CCCCC2)cc1 | -24.6% | -18.1 | -16.2
Cc1ccc(COC(=O)c2nn(-c3ccccc3)nc2N)cc1 | 9.2% | -2.5 | 15.1
O=C(O)c1ccc(-c2nc(-c3ccccc3)c(-c3ccccc3)[nH]2)cc1 | 0.0% | -0.7 | -17.8
Nc1nc(NCc2ccco2)nc(N2CCCC2)c1[N+](=O)[O-] | -8.4% | -1.8 | 2.6
COc1ccccc1-c1cc(C(=O)NCc2ccc(F)cc2)no1 | 28.0% | -28.8 | ?
Cc1ccc(NC(=O)CN2CC(C)SC2=NC2CCCCC2)cc1 (stereo unspecified) | 3.8% | -16.4 | -95.5*!
COc1ccc(OC)c2[nH]c(=O)c(CCNC(=O)C(=O)c3c(C)[nH]c4ccccc34)cc12 | -49.9% | -0.4 | 3.2
CCOC(=O)COc1ccc(/C=C/[N+](=O)[O-])c(OCC(=O)OCC)c1 | 11.4%[7.66 µM] | 0.6 | -5.2
Fc1ccccc1N1CCN(C2CCN(Cc3c[nH]c4ccccc34)CC2)CC1 | -4.2% | -29.3 | -60.2*
CCCOP(=O)(c1ccc(N(C)C)cc1)C(O)c1cccnc1 (stereo unspecified) | -5.1% | 30.2* | -8.4
COCCn1nnnc1C(c1ccc(C)cc1)N1CCN(Cc2ccc3c(c2)OCO3)CC1 (stereo unspecified) | -7.8% | -8.2 | -10.1
COc1ccc(CC(=O)NCC2COc3ccccc3O2)cc1 (stereo unspecified) | 15.2% | 1.6 | 0.0
COc1nc(Nc2ccccc2F)nc(OC)n1 | ? | -0.8 | -8.4
Cc1ccc(S(=O)(=O)N2CCCC(C(=O)Nc3ccc(C(=O)O)cc3)C2)cc1Cl (stereo unspecified) | 4.4% | -6.9 | -3.0
CCCC(=O)NC(c1ccc2c(c1)OCO2)c1cc(Cl)c2cccnc2c1O (stereo unspecified) | -45.3% | 7.9 | -10.4
SMILES | a7 integrin act | DRD3 agonist | D3 antag
Cc1nc([N+](=O)[O-])c(Br)n1Cc1ccc(Cl)c(Cl)c1 | -54.6% | -15.2 | -76.2*
CCN(CC)S(=O)(=O)c1cccc(NC(=O)c2ccccc2Br)c1 | -12.0% | -6.6 | -12.7
Cc1ccnc2nc(NC(=O)c3ccco3)nn12 | 20.8% | -2.4 | -66.1*
CCc1nc2ccc(C(=O)NCCCN3CCN(c4ccccc4F)CC3)cc2nc1CC | 0.0% | 18.2 | -66.1*
COc1ccc2cc3cc(C(=O)NCCN4CCN(Cc5ccccc5)CC4)oc3nc2c1 | 0.0% | -12.4 | -60.9*
COc1cc(NC(=O)C2CC(=O)NC3=C2C(=O)CCC3)c(OC)cc1Cl (stereo unspecified) | 5.6% | 39.2* | -16.2
CO/N=C/c1ccc(N2CCN(C(=O)c3cccc(C(F)(F)F)c3)CC2)c([N+](=O)[O-])c1 | -58.6% | 52.5* | 44.7
COc1cc(NC(C)CCCN)c2ncccc2c1 (stereo unspecified) | nt | 2.3 | -68.5*
Cc1cc(/C=C2/NC(=O)N(Cc3ccccc3F)C2=O)c(C)n1-c1ccccn1 | -20.2% | -5.8 | -5.4
Cc1cccnc1NC(=O)c1cccc(S(=O)(=O)N2CCCC2)c1 | -13.3% | 5.1 | 13.0
